For 11 compounds, z-score and composite z-score results are on record in PubChem BioAssay.

The nature of experiment [1]: HepG2 liver cancer cell viability effects, profiling panel, resazurin fluorescence, 24 h, PK04 Diversity Set (AID 1172). Further: test concentration not given here. Particulars: higher = more signal.
Experiment [2] in a line: basal S. cerevisiae growth modulation, no modifier, primary screen, OD600, strain BY4716, 24 h, basal condition (AID 1173). Particulars: OD600, 24 h, higher = more signal, called active from +8 up or from −8 down.
A short description of experiment [3]: MM1S myeloma cell viability, profiling panel, resazurin fluorescence, basal, 24 h, PK04 Diversity Set (AID 1174).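 Further: MM1S multiple myeloma cell line; test concentration not given here.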 The conditions noted are these: higher = more signal, called active from +8 up or from −8 down. (Alamar Blue is a resazurin reagent that responds to reducing activity.)
Experiment [4] deals with Dihydroorotate dehydrogenase (quinone), mitochondrial (Plasmodium falciparum (isolate 3D7)) (UniProt Q08210). As to the kind of experiment: PfDHODH enzyme inhibitors, primary screen, biochemical, C-terminal His tag, absorbance 600 nm (AID 1175).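 Further: recombinant parasite enzyme with a five histidine tag at its C terminus; test concentration not given here.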 Particulars: DCIP absorbance 600 nm, higher = more signal, called active from +8 up or from −8 down.
Chain of Dihydroorotate dehydrogenase (quinone), mitochondrial (Plasmodium falciparum (isolate 3D7)) (Q08210 whole entry, looked up): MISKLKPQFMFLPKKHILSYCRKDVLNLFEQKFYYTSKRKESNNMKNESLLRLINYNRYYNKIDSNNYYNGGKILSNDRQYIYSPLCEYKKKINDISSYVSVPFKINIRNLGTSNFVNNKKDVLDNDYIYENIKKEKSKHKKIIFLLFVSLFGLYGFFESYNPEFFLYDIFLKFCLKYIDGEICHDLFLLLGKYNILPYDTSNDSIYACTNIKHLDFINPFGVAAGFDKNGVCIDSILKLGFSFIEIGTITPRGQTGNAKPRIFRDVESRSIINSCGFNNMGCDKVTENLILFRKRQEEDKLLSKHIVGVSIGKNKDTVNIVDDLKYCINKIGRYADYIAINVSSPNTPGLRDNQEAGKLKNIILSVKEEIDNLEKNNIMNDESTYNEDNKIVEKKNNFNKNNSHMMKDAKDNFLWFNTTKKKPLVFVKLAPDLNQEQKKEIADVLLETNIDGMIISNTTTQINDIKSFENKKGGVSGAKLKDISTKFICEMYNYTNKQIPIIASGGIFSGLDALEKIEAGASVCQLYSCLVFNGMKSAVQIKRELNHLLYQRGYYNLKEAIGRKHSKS
The nature of experiment [5]: P. aeruginosa biofilm formation inhibitors, primary screen, strain PAO1, LB-PBS medium, absorbance 600 nm (AID 1176). Further: test concentration not given here. Particulars: P. aeruginosa PAO1 growth/biofilm, A600, 12 h; higher = more signal.
Experiment [6] can be described thus: S. cerevisiae RM11-1a growth modifiers, primary screen, strain RM11-1a, OD600, basal, 24 h (AID 1177).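 Further: cultures grown under basal conditions with no added stressor; test concentration not given here.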 Particulars: OD600, 24 h, higher = more signal, called active from +8 up or from −8 down.
Experiment [7] is described as follows: E. coli acrAB mutant growth effects, primary screen, E. coli filamentation inducers, strain DRC39, OD650, 24 h (AID 1178).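 Further: growth measured as culture turbidity by optical density at 650 nm; test concentration not given here.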 The conditions noted are these: higher = more signal, called active from +8 up or from −8 down.
Experiment [8] is described as follows: E. coli acrAB mutant growth effects, primary screen, E. coli filamentation inducers, strain DRC39, OD650, 48 h (AID 1179).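 Further: screen aims at cell division blockers that make cells filament.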 Particulars: E. coli DRC39 delta-acrAB growth, higher = more signal, called active from +8 up or from −8 down.
Experiment [9] in a line: RPMI8226 myeloma cell viability, profiling panel, resazurin fluorescence, basal, 24 h, PK04 Diversity Set (AID 1180).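 Further: RPMI8826 multiple myeloma cell line at 5000 cells per well; test concentration not given here.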 Particulars: higher = more signal.
Experiment [10] has as its target E3 ubiquitin-protein ligase XIAP (Homo sapiens) (UniProt P98170). As to the kind of experiment: XIAP binders, primary screen, biophysical, small-molecule microarray, fluorescence 635 nm (AID 1181).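 Further: score merges 667 nm emission and signal to noise over triplicate slides.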 The conditions noted are these: small-molecule microarray binding, higher = more signal.

Activity calls are given as the source filed them. Unless noted, how the calls were made is not given here.

Chain of E3 ubiquitin-protein ligase XIAP (Homo sapiens) (P98170 whole entry, looked up): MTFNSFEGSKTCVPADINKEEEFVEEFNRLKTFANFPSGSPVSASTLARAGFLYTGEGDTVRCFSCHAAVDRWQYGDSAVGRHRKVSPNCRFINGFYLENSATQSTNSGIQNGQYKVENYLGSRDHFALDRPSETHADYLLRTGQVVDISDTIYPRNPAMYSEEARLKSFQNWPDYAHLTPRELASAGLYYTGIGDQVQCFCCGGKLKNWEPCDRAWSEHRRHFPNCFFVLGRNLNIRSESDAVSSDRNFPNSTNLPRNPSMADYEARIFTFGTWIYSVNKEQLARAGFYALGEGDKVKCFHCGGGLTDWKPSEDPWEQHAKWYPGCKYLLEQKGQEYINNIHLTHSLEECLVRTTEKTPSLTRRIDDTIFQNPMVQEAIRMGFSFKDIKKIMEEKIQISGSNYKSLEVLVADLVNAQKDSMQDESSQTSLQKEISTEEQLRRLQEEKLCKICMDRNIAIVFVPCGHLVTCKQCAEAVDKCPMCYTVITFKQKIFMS

Consider `O=C1NC(=O)C2C1C=CC(C(O)c1ccc(-c3ccccc3)s1)N2Nc1ccc(Cl)cc1Cl` (stereo not given), for which the z-score is -3.58 in experiment [1]; -1.99 (inactive) in experiment [2]; -1.69 (inactive) in experiment [3]; 2.64 (inactive) in experiment [5]; 0.856 (inactive) in experiment [6]; 0.457 (inactive) in experiment [7]. For the same compound, the results for the z-score in experiment [8] and in [9] were -1.2 (inactive) and -1.75, respectively. The figures for the composite z-score in [4] and in experiment [10] were 0.0414 (inactive) and 0.849, respectively.
Regarding `COc1ccccc1CN1C(=O)c2ccccc2[C@@H](C(=O)NCc2ccccc2)[C@@H]1c1ccc(CO)cc1`, the z-score in [1] is -0.678; in experiment [2], 0.0688 (inactive); in experiment [3], 0.122 (inactive); in experiment [5], -0.0528 (inactive); in [6] it was -0.0226 (inactive); in experiment [7], -0.236 (inactive). Moreover, the results for the z-score in experiment [8] and in experiment [9] were -0.36 (inactive) and 0.427, respectively. The composite z-score in [4] was 0.942 (inactive); in [10], -0.193.
On to `O=C1C2C=CC(C(O)C=Cc3ccc([N+](=O)[O-])cc3)N(Nc3ccccc3F)C2C(=O)N1c1ccccc1` (stereo not given), for which the z-score in [1] is -0.964; in [2], 2.18 (inactive); in [3] it was -0.747 (inactive); in [5], 1.58 (inactive); in [6], 1.6 (inactive); in experiment [7], -0.388 (inactive). Moreover, the z-score in experiment [8] is -0.138 (inactive); in experiment [9], -0.381. Further, the composite z-score is 1.06 (inactive) in experiment [4] and 0.0101 in experiment [10].
As for `CCCCN1CC=CC23O[C@@H]4C=CCCOC(=O)C4[C@H]2C(=O)N(CCCCCO)[C@@H]3C1=O` (stereo not given in full), the z-score in experiment [1] is -0.462; in experiment [2], -0.1 (inactive); in experiment [3] it was -0.401 (inactive); in [5] it was -0.332 (inactive); in experiment [6], -0.308 (inactive); in experiment [7] it was 0.593 (inactive). Besides, the z-score is 0.923 (inactive) in experiment [8] and 0.769 in experiment [9]. The values for the composite z-score in [4] and in [10] were 0.0416 (inactive) and 0.0357, respectively.
With `CS(=O)(=O)CCOC(=O)C1=CC(CCCO)=CC(c2ccc(CN3CCCC3)cc2)N(Cc2cccc(OC(F)(F)F)c2)C=C1C(=O)OCCS(C)(=O)=O` (stereo not given), the z-score in [1] was -0.207; in experiment [2], -3.9 (inactive); in experiment [3], -0.527 (inactive); in experiment [5] it was 1.24 (inactive); in experiment [6], 1.01 (inactive); in experiment [7] it was 0.669 (inactive). Besides, the z-score in [8] is 0.399 (inactive); in [9], 0.0703. The composite z-score in [4] is -1.03 (inactive); in experiment [10] it was -0.24.
For the compound `C=CCNC(=O)[C@@H]1[C@H]2C(=O)O[C@H](c3ccccc3)[C@H](c3ccccc3)N2[C@H](c2ccc(OCCO)cc2)[C@@]12C(=O)N(C(=O)OCCOC)c1ccc(C#CCNC(N)=O)cc12`, the z-score in experiment [1] is -1.09; in experiment [2], 1.04 (inactive); in experiment [3] it was -0.58 (inactive); in experiment [5] it was 0.958 (inactive); in [6], 2.78 (inactive); in [7], 0.589 (inactive). The z-score in experiment [8] was 0.0924 (inactive); in [9], 0.853. Also, the composite z-score in [4] was -0.132 (inactive); in [10], -0.16.
With `CC(c1ccccc1)C(O)C1C=CC2C(=O)N(c3ccccc3)C(=O)C2N1Nc1ccccc1` (stereo not given), the z-score was -1.45 in experiment [1]; -0.652 (inactive) in experiment [2]; -1.4 (inactive) in experiment [3]; 0.67 (inactive) in [5]; 0.0166 (inactive) in experiment [6]; -0.0789 (inactive) in experiment [7]. The z-score in experiment [8] is -0.565 (inactive); in experiment [9], -1.28. Also, the results for the composite z-score in experiment [4] and in [10] were -0.191 (inactive) and 0.255, respectively.
Consider `O=C1C[C@@](C(=O)NCc2ccccc2)(c2ccc([N+](=O)[O-])cc2)[C@@H](c2ccc(CO)cc2)N1CC12CC3CC(CC(C3)C1)C2`, for which the z-score in experiment [1] was -1.63; in experiment [2], 0.229 (inactive); in experiment [3], -3.64 (inactive); in experiment [5], 1.06 (inactive); in [6], 0.87 (inactive); in experiment [7], -0.202 (inactive). For the same compound, the z-score in [8] is 0.368 (inactive); in experiment [9], -4.75. Also, the figures for the composite z-score in [4] and in [10] were 0.59 (inactive) and 0.0427, respectively.
Consider `CCOC(=O)C1=CC[C@@H](c2ccccc2)N(S(=O)(=O)c2ccc(C)cc2)[C@H]1c1ccc(CC)cc1`, for which the z-score is 0.963 in experiment [1]; 1.82 (inactive) in experiment [2]; -0.342 (inactive) in experiment [3]; 0.806 (inactive) in experiment [5]; 1.25 (inactive) in experiment [6]; -0.692 (inactive) in experiment [7]. In addition, the z-score was 0.629 (inactive) in experiment [8] and -0.224 in [9]. Also, the composite z-score is 0.207 (inactive) in [4] and -0.11 in experiment [10].
As for `[N-]=[N+]=NCc1ccccc1[C@@H]1OC(c2ccc(OCCCO)cc2)=N[C@]1(CCS(=O)(=O)c1ccccc1)C(=O)N1CCCCC1`, the z-score in experiment [1] was -0.227; in [2], 0.287 (inactive); in experiment [3] it was -0.814 (inactive); in [5], 0.286 (inactive); in experiment [6], -0.0163 (inactive); in experiment [7] it was -0.523 (inactive). Besides, the z-score was -0.213 (inactive) in experiment [8] and -0.808 in experiment [9]. Moreover, the composite z-score was 0.667 (inactive) in experiment [4] and 0.0174 in [10].
Consider `C[N+](C)(C)CCCC[C@@H]1NC(=O)[C@@H]2C[C@H](C(=O)NCCCCCN)[C@H](c3ccc(O)cc3)N2C1=O`, for which the z-score in experiment [1] was 0.236; in [2] it was -0.812 (inactive); in experiment [3], 0.883 (inactive); in experiment [5], 1.11 (inactive); in [6], -3.02 (inactive); in [7] it was 1.08 (inactive). Moreover, the results for the z-score in [8] and in [9] were 1.48 (inactive) and 0.555, respectively. The composite z-score was -2.28 (inactive) in experiment [4] and 0.346 in experiment [10].
